# Hits are enriched below; roughly 1.4% of the tested compounds scored in any of these assays.
# DUSP3 inh – DUSP3 (human) phosphatase inhibition. P51452. inhibition, % at 13.3 µM. 290,000 tested, 0.52% active. AID 1654. recombinant VHR phosphatase, pNPP absorbance; in the data active = inhibition above about 50%
# Target sequence (P51452 whole entry, looked up): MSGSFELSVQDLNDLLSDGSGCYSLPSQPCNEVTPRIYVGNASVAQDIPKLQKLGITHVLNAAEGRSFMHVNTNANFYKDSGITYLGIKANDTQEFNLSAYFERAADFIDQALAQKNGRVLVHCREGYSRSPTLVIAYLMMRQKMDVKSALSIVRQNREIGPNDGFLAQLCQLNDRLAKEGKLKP
# BJeLR lethal – kills HRASV12-expressing BJeLR cells. BJeLR (HRASV12) viability, CellTiter-Glo ATP luminescence, 48 h. inhibition, % (no concentration beside the values). 300,000 tested, 0.17% active; in the data active = inhibition above about 50%
# CCHFV vOTU inh – blocks the CCHF virus ovarian tumor domain protease. CCHFV vOTU protease, Pep-AMC fluorescence. inhibition, % at 11.5 µM. 370,000 tested, 0.55% active. AID 651958; in the data active = inhibition above about 30%
# MazEF act – increases E. coli MazEF RNase cleavage of RNA | activation, % at 20 µM | AID 504720 | FAM/BHQ RNA-DNA oligo cleavage fluorescence, 5 h | P0AE70 | 350,000 tested, 0.32% active; in the data active = activation above about 50%
# Target sequence (P0AE70 whole entry, looked up): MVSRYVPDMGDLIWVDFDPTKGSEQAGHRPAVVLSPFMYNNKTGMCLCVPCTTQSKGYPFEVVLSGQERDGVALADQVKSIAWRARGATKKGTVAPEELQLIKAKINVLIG
# SARS 3CLpro inh – SARS-CoV 3CLpro protease inhibition | recombinant SARS-CoV 3CLpro, quenched FRET peptide cleavage | inhibition, % at 6 µM | 290,000 tested, 0.14% active | AID 1706; in the data active = inhibition above about 12%
# A number is an active result; n = inactive; x = no result shown; + = active, no number.
SMILES,DUSP3 inh,BJeLR lethal,CCHFV vOTU inh,MazEF act,SARS 3CLpro inh
O=C(COc1ccc([N+](=O)[O-])cc1)NCc1cccnc1,n,n,n,n,n
Cc1ccc(NC(=O)C2SC(=Nc3ccccc3)C(C(=O)Nc3ccc(Cl)cc3)=C2N)cc1 (stereo not drawn),n,x,x,n,n
O=[N+]([O-])c1ccc(/C=N/n2cnc3ccccc32)s1,n,n,n,189,n
COc1ccccc1CNC(=O)C(=O)c1cn(CC(=O)N2CCCC2)c2ccccc12,52,n,n,n,n
COc1ccc(-n2nc(C(=O)NCC(=O)N3CCC4(CC3)OCCO4)c3ccccc3c2=O)c(OC)c1,56,n,n,n,n
Cc1ccccc1OCc1nnc(SCc2cc(=O)[nH]c3ccccc23)o1,n,n,n,65,n
O=C(C1CCCCC1)n1ccc2ccc(-c3ccc4ccn(Cc5ccccc5)c4c3)cc21,x,x,n,x,x
O=C(CNS(=O)(=O)c1ccccc1)N1CCN(c2ncccn2)CC1,x,x,n,x,x
O=c1cc(-c2ccc(O)c(O)c2)oc2cc(O)cc(O)c12,n,n,n,n,x
Cc1ccc(CSc2nnc(-c3cc(-c4ccc(C)cc4)n[nH]3)n2N)cc1,x,x,n,x,x
CC(C)CN1C(=O)N2Cc3ccccc3C2CS1(=O)=O (stereo not drawn),x,x,n,x,x
O=C(c1ccc([N+](=O)[O-])cc1)N(c1ccccn1)c1ccccn1,n,n,n,n,n
COc1ccc(CN2CCN(Cc3cc4ccccc4o3)CC2CCO)cc1C (stereo not drawn),59,n,n,n,n
O=C(/C=C\c1ccco1)Nc1cc([N+](=O)[O-])ccc1F,n,62,n,n,n
c1ccc(Cn2ccc3ccc(-c4ccc5ccn(Cc6cccc(-c7cccs7)c6)c5c4)cc32)cc1,x,x,n,x,x
O=C1/C(=C/c2ccc([N+](=O)[O-])cc2)Oc2cc(O)ccc21,57,n,n,n,n
O=C(CCc1ccccc1)Nc1ccc(NC(=O)c2ccco2)nc1,n,n,n,618,n
CCOC(=O)CC[C@H]1CC[C@]2(CCCN(S(=O)(=O)c3ccccc3)C2)O1,x,x,n,x,x
CCC1CCCCN1CC(=O)c1c(C)[nH]c2cc(C)ccc12 (stereo not drawn),52,n,n,n,n
COc1ccc(CN2CCC(n3nccc3NC(=O)c3ccc4c(c3)OCO4)CC2)cc1C,52,n,n,n,n
Cc1cccc(NC(=O)[C@@H]2CC(=O)O[C@@H]2c2ccccc2)c1C,x,x,n,x,x
O=C(NCCc1ccccc1)C1CCCN1C(=O)Nc1ccc(Cl)cc1 (stereo not drawn),53,n,n,n,n
COC(=O)[C@]12CCCCC=C1N(Cc1ccc(OC)cc1)C(=O)[C@@H]2CC(=O)NCc1ccc(C)o1,x,x,n,x,x
COc1cccc2nc3cc(C)c(C)cc3nc12,n,58,n,n,n
O=C(CCC1CCCC1)Nc1ccc(C(=O)NCc2cccnc2)cc1,n,89,n,n,n
SMILES,DUSP3 inh,BJeLR lethal,CCHFV vOTU inh,MazEF act,SARS 3CLpro inh
Nc1[nH]c2cc(C(F)(F)F)ccc2c1C(=O)NC1CCCCC1,x,x,n,x,x
Cc1ccc[n+](-c2nc3ccccc3nc2C(=C=[N-])C#N)c1,n,n,n,n,n
NS(=O)(=O)c1ccc(CCNC(=O)CSc2ccc(Cl)cc2Cl)cc1,n,n,n,63,n
Cn1cccc1C(=O)N1CCN(S(=O)(=O)c2ccc(Br)s2)CC1,x,x,n,x,x
COCCCNC(=S)N(CCCO)Cc1cc2cc3c(cc2[nH]c1=O)OCO3,n,n,n,n,n
CCn1c(=O)cc(SCC(=O)NCc2cccnc2)c2ccccc21,n,n,n,n,n
COc1cccc(C(=O)Cn2c(=O)n(CCC(=O)NCC3CCCO3)c(=O)c3cc(OC)c(OC)cc32)c1 (stereo not drawn),n,n,n,n,n
O=C(NNC(=O)C1CC(=O)N(Cc2ccccc2)C1)c1ccc(Br)cc1 (stereo not drawn),57,n,n,n,n
Cc1cc(=O)oc2cc(OCC(=O)NCCc3ccccc3)ccc12,58,n,n,n,n
O=[N+]([O-])c1ccc(/C=N/n2c(CO)nc3ccccc32)s1,n,n,n,99,n
Cc1nc(Cl)c(C(=O)NCc2ccccc2)c(C)c1Cl,n,n,n,n,n
CCCOC(=O)CSC1=C(C#N)C(c2ccccc2Cl)CC(=O)N1 (stereo not drawn),50,n,n,n,n
CCOc1cccc2sc(N(CCCN(C)C)C(=O)c3ccc(S(=O)(=O)N4CCc5ccccc5C4)cc3)nc12,n,n,n,50,n
COC(=O)[C@@]12CCCCC3=C1N(CCC3)C(=O)[C@H]2CC(=O)NCC1CCCCC1,x,x,n,x,x
COc1cc(OC)c(-c2cc(C(=O)O)ccc2OC)c(OC)c1,n,n,n,+,n
O=c1c2ccccc2nc(/C=C/c2ccccc2)n1-c1ccc(O)cc1,n,n,n,n,n
CCOC(=O)C1=NOC(C(=O)NC2CCCC2)(C(=O)c2ccc(OC)cc2)C1 (stereo not drawn),x,x,n,x,x
C=C(C)CSc1nnc(-c2cc(-c3ccc(OC)cc3)n[nH]2)n1N,x,x,n,x,x
CC(C)(C)N1Cc2nnn(Cc3ccccc3)c2-c2cc(N3CCCC3)ccc2S1(=O)=O,x,x,n,x,x
O=C(NCc1ccccn1)c1ccc(OC2CCN(Cc3ccc(F)cc3F)CC2)cc1,n,n,n,n,n
COc1cccc(CCNS(=O)(=O)c2c(C)n[nH]c2C)c1,x,x,n,x,x
O=C(NCCCN1CCCC1=O)c1c(O)nc2ccccn2c1=O,52,n,n,n,n
Cc1cc(Cl)n2c(nc3cc(F)c(F)cc32)c1C#N,n,128,n,n,n
Cc1ccccc1OCc1nnc(SCc2cc(=O)[nH]c3ccccc23)n1-c1ccccc1,n,n,n,n,n
Cn1c(-c2cccc(OCc3ccccc3)c2)nc2c1c(=O)[nH]c(=O)n2Cc1ccccc1,n,x,n,62,n
SMILES,DUSP3 inh,BJeLR lethal,CCHFV vOTU inh,MazEF act,SARS 3CLpro inh
CCCC(=O)N1CCC[C@]2(CC[C@@H](CCC(=O)N(CC)CC)O2)C1,x,x,n,x,x
Cc1cccc(-n2c(/C=C/c3ccc([N+](=O)[O-])o3)nc3ccccc3c2=O)c1,n,n,n,90,n
COc1ccc(CN2CCC(Oc3ccc(C(=O)NCc4ccccn4)cc3)CC2)c(F)c1,57,n,n,n,n
N#C/C(=C\c1cccs1)C(=O)c1ccccc1Cl,n,63,n,n,n
COc1ccc2c(c1)Cc1sc(NC(C)=O)nc1-2,n,n,81,n,n
C[C@H](O)[C@@H]1CN2CCc3ccc(N4CCOCC4)cc3[C@@H]2C[C@@H]1N(C)C(=O)c1ccco1,x,x,n,x,x
Cc1ccc(S(=O)(=O)N2C(c3ccc(Cl)c(Cl)c3)CC=C(C(=O)O)C2c2cccc(Cl)c2)cc1 (stereo not drawn),x,x,n,x,x
COc1cc(NC(=O)CCc2nnc3ccc(N4CCN(C)CC4)nn23)cc(OC)c1,52,n,n,n,n
CCN1CCN(C(c2ccc(OC)cc2)c2nnnn2Cc2ccc3c(c2)OCO3)CC1 (stereo not drawn),n,n,n,n,n
O=C(Oc1ccc2ccccc2c1)C1CCC1,51,n,n,n,n
